# According to PubChem BioAssay:
# The source made the active and inactive calls.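 How the source made its calls, unless noted: active means inhibition at or above 50% at 10 µM; inactive means inhibition below 50%.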
# Tests used:
# [1] = inhibitors of TNFa-induced NFkB p65 translocation, primary screen, imaging, HUVEC, MLSMR starter and 10KST1 sets (AID 438;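 active means inhibition above 20% together with a positive visual image hit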;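 further: compound added about 3h40 before a 20 min TNFalpha stimulation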;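 on inhibition: signal is the nuclear over cytoplasmic p65 intensity ratio per well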); settings: HUVEC TNFa-induced p65 nuclear translocation; cell count: measured here: nuclei count (cytotoxicity indicator), at 2.08 µM; inhibition: at 2 µM, stronger effect = higher value, 0% TNFa-plus-vehicle, 100% no-TNFa wells
# [2] = reduction of polyQ htt aggregates in cells – imaging, exon1htt(103Q)mCFP cells, high-content imaging, primary screen (AID 483;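 active means visual image review flags a hit and inhibition of aggregation exceeds 20%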;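 further: compound exposure lasted 3 days before fixation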;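 on nuclei count: percent of the per-plate median nuclei count of sample wells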); settings: exon1htt(103Q)mCFP cell line, aggregate imaging, at 2 µM; inhibition of aggregation: stronger effect = higher value; nuclei count: measured here: cell count, toxicity
# [3] = endothelial E-selectin expression blockers – imaging, HUVEC, immunofluorescence, MLSMR starter and 10KST1 sets, primary screen (AID 487;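 active means visually confirmed hit in the image check and inhibition above 20%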;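 on inhibition: signal is fraction of cell area covered by stained E-selectin grains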;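 on nuclei count: 100% = median nuclei count of all wells on the same plate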); settings: HUVEC TNFalpha-induced E-selectin immunofluorescence imaging, at 2 µM; inhibition: stronger effect = higher value; nuclei count: measured here: cell number, toxicity
# [4] = molecular target: Voltage-gated potassium channel subunit beta-2 (Rattus norvegicus) (UniProt P62483); experiment: inhibitors of rat Kvbeta2 reductase activity – biochemical, NADPH fluorescence, primary screen (AID 622;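 active means fluorescence slope higher than the sample average by over 3 SD, cut at about -0.22 in these data, passing the limit was not always enough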;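 further: slope of raw intensity against log time taken from 70 to 1610 s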); settings: recombinant KvBeta, 4-cyanobenzaldehyde reduction, at 10 µM, stronger effect = higher value
# [5] = molecular target: Voltage-gated potassium channel subunit beta-2 (Rattus norvegicus) (UniProt P62483); experiment: enhancers of rat Kvbeta2 NADPH turnover – biochemical, NADPH fluorescence, primary screen (AID 623;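 active means NADPH fluorescence slope more negative than the mean of all samples by about 3 SD, 99.7% confidence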;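 further: fluorescence intensity change per second fitted from 20 to 320 s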); settings: Recombinant KvBeta, NADPH fluorescence decrease slope, 10 min; at 10 µM; stronger effect = lower value
# [6] = molecular target: Alpha-2C adrenergic receptor (Homo sapiens) (UniProt P18825); experiment: compounds altering alpha2C-coupled GIRK flux – cell-based, HEK293 alpha2C/GIRK1/2, thallium flux, primary screen (AID 624;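 active means fluorescence slope after compound addition differing from the mean of all screened samples at 99.7% confidence, in either direction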;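 further: slope of fluorescence ratio to pre-addition baseline per second over 15 to 24 s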); settings: thallium flux BTC fluorescence, at 10 µM, actives lie on both sides
# [7] = blockers of RIG-like receptor reporter activation – cell-based, Sendai virus stimulus, luciferase, 10K MLSCN set, TLR/RLR signaling modifier project, primary screen (AID 602276); settings: HEK293 RL24 IRF3 luciferase reporter, at 10 µM, stronger effect = higher value;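 further: firefly luciferase from ISG56 promoter only with Renilla not read in this screen; 0% = Sendai virus plus DMSO and 100% = medium plus DMSO without virus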
# [8] = TLR3 IRF3 reporter activation blockers – cell-based, poly I:C stimulus, luciferase, 10K MLSCN set, primary screen (AID 602277;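 active means inhibition of the reporter signal at or above 50%; inactive means inhibition below 50%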); settings: HEK293-TLR3 RL24 IRF3 luciferase reporter, at 10 µM, stronger effect = higher value
# Chain of Alpha-2C adrenergic receptor (Homo sapiens) (P18825 whole entry, looked up): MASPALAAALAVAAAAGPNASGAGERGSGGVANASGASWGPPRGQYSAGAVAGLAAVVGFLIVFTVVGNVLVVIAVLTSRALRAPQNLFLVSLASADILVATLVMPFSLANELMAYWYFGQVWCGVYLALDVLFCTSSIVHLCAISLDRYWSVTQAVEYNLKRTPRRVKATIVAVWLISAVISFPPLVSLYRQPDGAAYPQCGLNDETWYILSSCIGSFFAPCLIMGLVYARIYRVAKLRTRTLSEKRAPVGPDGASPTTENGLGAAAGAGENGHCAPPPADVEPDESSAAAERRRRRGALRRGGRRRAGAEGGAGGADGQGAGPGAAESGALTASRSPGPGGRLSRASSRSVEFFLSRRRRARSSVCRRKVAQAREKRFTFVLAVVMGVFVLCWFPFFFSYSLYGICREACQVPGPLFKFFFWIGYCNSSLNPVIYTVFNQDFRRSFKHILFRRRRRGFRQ
# Chain of Voltage-gated potassium channel subunit beta-2 (Rattus norvegicus) (P62483 whole entry, looked up): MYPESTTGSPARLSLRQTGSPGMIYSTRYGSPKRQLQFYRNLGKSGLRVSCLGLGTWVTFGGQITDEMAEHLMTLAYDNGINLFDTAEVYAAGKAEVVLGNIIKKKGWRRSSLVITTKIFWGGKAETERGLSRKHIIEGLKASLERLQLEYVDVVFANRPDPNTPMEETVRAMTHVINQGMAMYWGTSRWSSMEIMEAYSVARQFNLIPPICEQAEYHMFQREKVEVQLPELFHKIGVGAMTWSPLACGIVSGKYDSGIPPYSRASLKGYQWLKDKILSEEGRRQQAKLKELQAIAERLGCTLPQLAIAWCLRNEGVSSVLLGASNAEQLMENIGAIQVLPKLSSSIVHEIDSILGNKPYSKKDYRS
SMILES,cell count [1],inhibition [1],inhibition of aggregation [2],nuclei count [2] [%],inhibition [3],nuclei count [3] [%],fluorescence slope [4],NADPH fluorescence slope [5],slope [6],inhibition [7],inhibition [8]
O=c1cnnc(NCc2ccccc2)[nH]1,696,-11.2% (inactive),9.3% (inactive),99.5,-32.9% (inactive),105,-0.418 (inactive),-2.6e-05 (inactive),0.00324 (inactive),1.13% (inactive),8.35% (inactive)
CCc1cc2c(=O)n(C(C)C(=O)OC3CCCCC3)cnc2s1 (centres undefined),561,0% (inactive),32% (inactive),114,-73.8% (inactive),103,-0.486 (inactive),-3.4e-05 (inactive),0.00382 (inactive),-49.6% (inactive),-101% (inactive)
COc1ccc(C(=O)Nc2ccc(S(=O)(=O)Nc3onc(C)c3C)cc2)cc1,501,3.7% (inactive),-4.3% (inactive),110,16.1% (inactive),111,-0.354 (inactive),-5.4e-05 (inactive),0.00607 (inactive),4.94% (inactive),2% (inactive)
COc1ccc(CCNC(=O)c2ccc(N3CCCC3=O)cc2)cc1OC,472,-19% (inactive),43.9% (active),62.2,-26% (inactive),89.1,-0.453 (inactive),-0.000105 (inactive),0.00604 (inactive),8.09% (inactive),20.6% (inactive)
CCOc1cc(C(=O)N(C)c2ccccc2)cc(OCC)c1OCC,314,5.5% (inactive),17.8% (inactive),97.5,5.8% (inactive),86.2,-0.368 (inactive),-3.2e-05 (inactive),0.00526 (inactive),18.6% (inactive),32.8% (inactive)
COc1ccc(C2CC(c3ccco3)n3ncnc3N2)cc1 (centres undefined),458,6% (inactive),-19.3% (inactive),59.7,-21.1% (inactive),96.4,-0.4 (inactive),-6.8e-05 (inactive),0.00517 (inactive),9.66% (inactive),39.2% (inactive)
Cn1c(Cc2ccccc2)nnc1SCC(=O)N1CCOCC1,492,-0.8% (inactive),-33% (inactive),103,-74.1% (inactive),123,-0.276 (inactive),-4.7e-05 (inactive),0.00541 (inactive),10.3% (inactive),13.5% (inactive)
COc1cc(NS(=O)(=O)N2CCCC2)cc(OC)c1OC,712,0.7% (inactive),9% (inactive),95.3,-115% (inactive),128,-0.498 (inactive),-1.9e-05 (inactive),0.00502 (inactive),7.48% (inactive),16.9% (inactive)
COCCOC(=O)/C=C1/NC(=O)CS1,669,5.3% (inactive),9.1% (inactive),100,45.1% (inactive),98.3,-0.606 (inactive),-1.8e-05 (inactive),0.00397 (inactive),15.1% (inactive),21.6% (inactive)
Cc1ccc(-n2ncc3c(=O)[nH]c(SC(C)C)nc32)cc1,716,-23.9% (inactive),2.6% (inactive),82.4,-18.4% (inactive),126,-0.455 (inactive),-4.4e-06 (inactive),0.0066 (inactive),7.08% (inactive),21.6% (inactive)
Cc1ccccc1-n1nnc2c(=O)oc3ccccc3c21,345,-1.6% (inactive),20.9% (inactive),98.5,-83% (inactive),96.8,-0.347 (inactive),-3.7e-05 (inactive),0.00409 (inactive),12.8% (inactive),26.7% (inactive)
CCCCn1c(NCCC)nc2c1c(=O)[nH]c(=O)n2C,383,-6.2% (inactive),-0.7% (inactive),114,-38% (inactive),124,-0.402 (inactive),-0.000106 (inactive),0.00598 (inactive),16% (inactive),29.1% (inactive)
CCOC(=O)c1sc2nc(NC(=O)C(C)(C)C)sc2c1C,600,16.7% (inactive),-3.3% (inactive),112,-25.6% (inactive),104,-0.496 (inactive),-2.5e-05 (inactive),0.00604 (inactive),-20.5% (inactive),-150% (inactive)
CCOC(=O)N(C)c1ccc(C(O)(C(F)(F)F)C(F)(F)F)cc1,601,-8.6% (inactive),-12.5% (inactive),105,-58.6% (inactive),109,-0.369 (inactive),-6.4e-05 (inactive),0.0041 (inactive),-1.35% (inactive),100% (active)
